# Experimental data reported in ChEMBL document CHEMBL1157539, “Thousands of chemical starting points for antimalarial lead identification” (Nature, 2010).
# Tested on: HepG2
# Experiment: GSK_TCMDC: Percent inhibition of human HepG2 cell line. Test compounds present at 10uM.
# Format: functional
row,Compound,Inhibition
1,N#Cc1ccc(N(CCOC(=O)c2ccc(Br)s2)Cc2ccccc2C(F)(F)F)cc1C(F)(F)F,8%
2,CCOc1cc(C)ccc1C1CCN(CCCCNC(=O)c2ccc(NC(=O)c3cc(Cl)cc(Cl)c3)cc2)CC1,4%
3,CN1CCC(C(=O)Nc2ccc(-c3ccc(-c4nc5ccccc5[nH]4)s3)cc2)CC1,30%
4,CC(Oc1ccc(Cl)cc1Cl)c1nc(-c2ccc(NC(=O)c3ccco3)cc2)no1 (stereo not drawn),7%
5,CCc1c(CCNCCCCCCNCc2ccc3c(c2CC)OCO3)ccc(OC)c1OC.Cl,38%
6,CCNc1cc(C(=O)N[C@@H](Cc2ccccc2)[C@H](O)CN[C@H](C)c2ccccc2)cc(N2CCCC2=O)c1,0%
7,N#Cc1ccccc1C1CCN(C2CCC(Nc3cc(-c4cccnc4)ccn3)CC2)CC1 (stereo not drawn),38%
8,CS(=O)(=O)CCNCc1cccc(-c2cc3c(Nc4ccc5c(cnn5Cc5ccccc5)c4)ncnc3s2)c1.O=C(O)C(F)(F)F,36%
9,COc1ccc(Nc2ncc3c(-c4cccc(NC(=O)Cc5cccc(F)c5)c4)c[nH]c3n2)cc1OC,24%
10,O=C(Cc1c[nH]cn1)Nc1cccc(-c2ccc(-c3nc4cc(C(F)(F)F)ccc4[nH]3)cc2)c1,10%
11,CCNc1cc(C(=O)N[C@@H](Cc2ccccc2)[C@H](O)CNC23CCC(CC2)CC3)cc(N2CCCCS2(=O)=O)c1.Cl,10%
12,Clc1cccc(Nc2ccc3c(N4CCCCC4)ncnc3n2)c1,54%
13,COc1ccc(-c2nnc(Sc3ccc(C#N)c([N+](=O)[O-])c3)n2CCC(C)C)cc1,15%
